Data on three sequences can be found in paper PMC8384837, “Expanding the binding specificity for RNA recognition by a PUF domain”.

What all share (assay): yeast three-hybrid, YBZ-1, SC-Leu-His + 0.5 mM 3-AT, 4 days
Settings in all cases: tags: N-Gal4 AD-HA kept; label: inside an RPR1-promoter hybrid RNA with tandem MS2 sites; ssRNA

One assay deals with PUM1 PUF domain R3-YWR (Homo sapiens, UniProt Q14671 828-1176, C935Y;R936W;Q939R). The gist of the method:
(§1)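 A centromeric plasmid in strain YBZ-1 co-expressed Pumilio-1 PUF domain libraries, randomized at the three base-contacting residues of each repeat, with matching RNA elements; the strain carries a LexA–MS2 coat fusion and a HIS3 reporter. After four days on SC-Leu (input) or SC-Leu-His + 0.5 mM 3-AT (selection), the repeat regions were PCR-amplified and Illumina-sequenced. The interaction score is the log change in variant frequency from input to selection, using log2 and a pseudocount of 1 where absent.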

In the next assay the target is PUM1 PUF domain R3-YRS (Homo sapiens, UniProt Q14671 828-1176, C935Y;Q939S). In short, it runs like this:
as §1

The next assay deals with PUM1 PUF domain R3-FFA (Homo sapiens, UniProt Q14671 828-1176, C935F;R936F;Q939A). In short, it runs like this: as §1
Sequence of PUM1 PUF domain R3-FFA (Q14671 828-1176 C935F/R936F/Q939A): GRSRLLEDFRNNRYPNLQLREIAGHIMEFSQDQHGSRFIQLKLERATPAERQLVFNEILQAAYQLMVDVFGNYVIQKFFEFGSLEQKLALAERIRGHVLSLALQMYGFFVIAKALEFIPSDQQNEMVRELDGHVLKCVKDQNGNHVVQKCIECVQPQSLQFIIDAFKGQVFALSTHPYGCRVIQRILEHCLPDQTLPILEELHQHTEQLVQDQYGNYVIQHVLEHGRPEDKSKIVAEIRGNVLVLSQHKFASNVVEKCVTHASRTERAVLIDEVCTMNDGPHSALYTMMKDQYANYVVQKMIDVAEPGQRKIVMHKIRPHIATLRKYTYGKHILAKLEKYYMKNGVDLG
For another assay, the target named is PUM1 PUF domain R3-LRM (Homo sapiens, UniProt Q14671 828-1176, C935L;Q939M). In short, it runs like this: as §1
Sequence of PUM1 PUF domain R3-LRM (Q14671 828-1176 C935L/Q939M): as the sequence (Q14671 828-1176 C935F/R936F/Q939A) above, with F108L, F109R, A112M counted along it
Another assay has as its target PUM1 PUF domain R2-AVA (Homo sapiens, UniProt Q14671 828-1176, N899A;Y900V;Q903A). In short, it runs like this:
as §1

The target of a further assay is PUM1 PUF domain R5-KSN (Homo sapiens, UniProt Q14671 828-1176, C1007K;R1008S;Q1011N). The gist of the method:
as §1

The target in another assay is PUM1 PUF domain R5-KGG (Homo sapiens, UniProt Q14671 828-1176, C1007K;R1008G;Q1011G). In short, it runs like this:
as §1

Sequence of PUM1 PUF domain R5-KGG (Q14671 828-1176 C1007K/R1008G/Q1011G): as the sequence (Q14671 828-1176 C935F/R936F/Q939A) above, with F108C, F109R, A112Q, C180K, R181G, Q184G counted along it
Sequence of PUM1 PUF domain R3-YRS (Q14671 828-1176 C935Y/Q939S): as the sequence (Q14671 828-1176 C935F/R936F/Q939A) above, with F108Y, F109R, A112S counted along it
Sequence of PUM1 PUF domain R2-AVA (Q14671 828-1176 N899A/Y900V/Q903A): as the sequence (Q14671 828-1176 C935F/R936F/Q939A) above, with N72A, Y73V, Q76A, F108C, F109R, A112Q counted along it
Sequence of PUM1 PUF domain R5-KSN (Q14671 828-1176 C1007K/R1008S/Q1011N): as the sequence (Q14671 828-1176 C935F/R936F/Q939A) above, with F108C, F109R, A112Q, C180K, R181S, Q184N counted along it
Sequence of PUM1 PUF domain R3-YWR (Q14671 828-1176 C935Y/R936W/Q939R): as the sequence (Q14671 828-1176 C935F/R936F/Q939A) above, with F108Y, F109W, A112R counted along it

For “GGCUAGAACUAGUGGAUCCCCCGGCGCCCGGCGGCUCGAGCCCGGGUAAGUGUAAGUAGUCUGCAUGCCGCCGGGCGCCAUGCCUGCAGGUCGACUCUAGAAAACAUG”, the binding signal in the assay with PUM1 PUF domain R3-YWR was 5.62 log2 enrichment (interaction score); in the assay with PUM1 PUF domain R3-YRS, 4.29 log2 enrichment (interaction score); with PUM1 PUF domain R3-FFA it was 8.18 log2 enrichment (interaction score); with PUM1 PUF domain R3-LRM, 3.32 log2 enrichment (interaction score).
“GGCUAGAACUAGUGGAUCCCCCGGCGCCCGGCGGCUCGAGCCCGGGUAAGUGUAAAGAGUCUGCAUGCCGCCGGGCGCCAUGCCUGCAGGUCGACUCUAGAAAACAUG”: the binding signal with PUM1 PUF domain R2-AVA was 2.41 log2 enrichment (interaction score).
Turning to “GGCUAGAACUAGUGGAUCCCCCGGCGCCCGGCGGCUCGAGCCCGGGUAAGUGUCAAUAGUCUGCAUGCCGCCGGGCGCCAUGCCUGCAGGUCGACUCUAGAAAACAUG”, the binding signal with PUM1 PUF domain R5-KSN is 3.85 log2 enrichment (interaction score); with PUM1 PUF domain R5-KGG, 2.89 log2 enrichment (interaction score).
